Compounds with a hit are over-represented: about 12% of the library has one in this group of screens.
HP1b chromo inh: HP1-beta chromodomain-methylated histone interaction inhibition; 390,000 tested, 0.56% active; Potency, µM (series often up to 114 µM), inactives show at the highest dose activity change, negative = inhibition, usual class: inhibitors; P83916; AlphaScreen HP1-beta / biotin-H3K9me3 peptide binding; further: nearly all actives have a fitted effect of over 70% in size
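HP1-beta protein (50 nM final) preincubated 30 min at room temperature with biotinylated H3(1-18)K9me3 peptide (50 nM) in PBS pH 7.4, 0.01% Tween-20, then compound added for 30 min. AlphaScreen streptavidin donor/nickel chelate acceptor beads (10 ug/mL final), 30 min dark, luminescence read.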
JMJD2A Tudor inh: blocks the human JMJD2A Tudor domain | AlphaScreen JMJD2A-Tudor / H3K4me3 peptide binding | 390,000 tested, 4.4% active | Potency, µM (series often up to 114 µM), inactives show top-dose activity change, negative = inhibition, hits mostly inhibitors | AID 504339; further: on the % scale 0 is the no-effect control and ±100 the full control effect; nearly all actives have a fitted effect of over 50% in size
Target sequence (O75164 whole entry, looked up, the tested form may be a part): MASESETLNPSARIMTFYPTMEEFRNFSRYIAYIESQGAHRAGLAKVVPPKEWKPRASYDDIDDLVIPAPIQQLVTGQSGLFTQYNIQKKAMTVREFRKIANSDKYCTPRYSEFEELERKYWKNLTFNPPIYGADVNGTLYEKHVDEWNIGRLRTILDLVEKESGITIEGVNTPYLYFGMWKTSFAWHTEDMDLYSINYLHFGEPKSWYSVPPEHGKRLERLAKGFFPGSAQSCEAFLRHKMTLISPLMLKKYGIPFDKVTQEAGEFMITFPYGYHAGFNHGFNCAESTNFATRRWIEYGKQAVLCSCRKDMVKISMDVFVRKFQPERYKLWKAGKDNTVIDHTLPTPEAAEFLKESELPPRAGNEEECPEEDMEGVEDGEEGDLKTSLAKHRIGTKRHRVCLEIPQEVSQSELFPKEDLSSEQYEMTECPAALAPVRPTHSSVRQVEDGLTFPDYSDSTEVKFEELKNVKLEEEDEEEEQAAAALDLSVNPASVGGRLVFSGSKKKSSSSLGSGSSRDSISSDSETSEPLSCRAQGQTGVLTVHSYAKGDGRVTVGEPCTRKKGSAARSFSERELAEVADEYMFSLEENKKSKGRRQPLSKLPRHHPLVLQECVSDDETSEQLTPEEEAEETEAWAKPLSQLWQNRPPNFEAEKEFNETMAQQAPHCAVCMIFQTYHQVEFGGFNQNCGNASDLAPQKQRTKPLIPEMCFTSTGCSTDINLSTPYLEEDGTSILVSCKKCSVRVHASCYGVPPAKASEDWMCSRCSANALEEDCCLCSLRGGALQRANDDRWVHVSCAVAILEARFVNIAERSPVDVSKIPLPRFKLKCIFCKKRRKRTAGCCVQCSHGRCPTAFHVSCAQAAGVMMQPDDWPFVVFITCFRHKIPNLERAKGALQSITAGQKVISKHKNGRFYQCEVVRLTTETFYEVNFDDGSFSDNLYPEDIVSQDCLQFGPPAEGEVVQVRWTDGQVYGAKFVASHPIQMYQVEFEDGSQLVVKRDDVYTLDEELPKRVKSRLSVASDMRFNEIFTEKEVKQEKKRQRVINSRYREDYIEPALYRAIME
BAZ2B block: blocks human BAZ2B; Q9UIF8; AlphaScreen BAZ2B-H3K14Ac peptide displacement; Potency, µM (series often up to 114 µM), without a hit: at the top dose activity change, negative = inhibition, hits mostly inhibitors; 360,000 tested, 4.4% active; AID 504333; further: on the % scale 0 is the no-effect control and ±100 the full control effect; nearly all actives have a fitted effect of over 60% in size
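AlphaScreen displacement: compounds (up to 110uM) incubated 30 min at room temperature with a preformed 50 nM BAZ2B/50 nM biotinylated H3K14Ac peptide complex in PBS pH 7.4 with Tween-20. Donor and acceptor beads at 10 ug/mL final added, 20 min light-protected before reading.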
Sfp inh: blocks B. subtilis Sfp PPTase activity; Biochemical Sfp PPTase activity, qHTS; Potency, µM, without a hit: largest response in the series, negative = inhibition, hits mostly inhibitors; 310,000 tested, 3.5% active; AID 1490; Q9F4F7;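 further: the enzyme is Sfp with the accession as filed and its product quenches rhodamine fluorescence; 0% = enzyme reaction without inhibitor and -100% = no enzyme wells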
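Fluorescence-quenching assay: 15 nM Sfp-PPTase preincubated 15 min at room temperature with compound, then 5 uM rhodamine-CoA and 12.5 uM BHQ-2-labelled YbbR peptide added. Fluorescence (ex 525/em 598 nm) read at start and after 30 min; difference gives rate.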
L3MBTL1 inh: blocks human L3MBTL1. Q9Y468. 230,000 tested, 0.66% active. Potency, µM (top dose mostly 57.1 µM), inactives show at the top dose activity, negative = inhibition, actives largely listed as inhibitors. AlphaScreen L3MBTL1–H3K9me1 peptide binding; further: on the % scale 0 is the no-effect control and ±100 the full control effect; nearly all actives have a fitted effect of over 60% in size
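Displacement of a biotinylated histone H3(1-15) peptide monomethylated at Lys9 (75 nM) from L3MBTL1 (50 nM) was measured by AlphaScreen after a 30 min room-temperature compound incubation; cefsulodin titration served as intraplate control.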
G9a block: blocks human histone lysine methyltransferase G9a. Q96KQ7. G9a H3K9 monomethylation, AlphaScreen, 2 h. Potency, µM (series often up to 102 µM), inactives show at the highest dose activity, negative = inhibition, most hits filed as inhibitors. 350,000 tested, 8.8% active. AID 504332; further: on the % scale 0 is the no-effect control and ±100 the full control effect; nearly all actives have a fitted effect of over 75% in size
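Using a bead-based AlphaScreen, monomethylated H3K9 product from 2 h room-temperature reactions (G9a 20 nM, peptide 500 nM, SAM 20 uM) was detected with 0.5 ug/mL rabbit anti-H3K9me1 antibody.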
The depositor's hits bear a star; ? = inconclusive; nt = not tested or not shown; [ ] = another dose, or the depositor's remark. The call rests on the fitted dose curve; in most records, active means well fitted curve in the direction sought with a large enough effect; inconclusive means small, poorly fitted or top-dose-only effect, or another doubt; inactive means no such curve, though single readings can be large; an effect the other way counts as inactive or inconclusive. Potency means the concentration at half of the fitted maximal effect.

SMILES	HP1b chromo inh	JMJD2A Tudor inh	BAZ2B block	Sfp inh	L3MBTL1 inh	G9a block
COc1ccc(CNc2ncnc3ccc(-c4c(C)noc4C)cc23)c(OC)c1	nt	nt	nt	-5.0%	nt	7.9%[0.501 µM]
COC(=O)/C=C/S(=O)(=O)c1ccc(NC(C)=O)cc1	23.1%	6.3%	nt	?	-4.2%	8.91µM*
CCCS(=O)(=O)c1nc(S(=O)(=O)c2ccc(C)cc2)c(NCc2ccccn2)s1	49.5%	-4.8%	-0.3%	-4.4%	nt	35.5µM*
CON(C)S(=O)(=O)c1cccc(C(=O)Nc2cccc(S(=O)(=O)NC3=NCCCCC3)c2)c1	32.7%	-12.7%	nt	nt	nt	nt
COc1cccc(CNc2sc3c(c2C(=O)Nc2ccc(OC)cc2OC)CCC3)c1	?	?	-17.6%	nt	nt	12.6µM*
Cc1ccc2c(c1)[nH]c1c(=O)n(CCN3CCNCC3)cnc12	35.3%	-17.7%	0.2%	15.7%	1.6%	44.7µM*
O=[N+]([O-])c1cc(-c2ccc(C(=S)N3CCOCC3)o2)ccc1Cl	10µM*	39.8µM*	31.6µM*	-94.6%	-25.0%	1.78µM*
Cc1cc(C(=O)NP(=O)(N2CCOCC2)N2CCOCC2)c(C)n1-c1ccc(Br)cc1	-1.3%	-28.7%	?	6.6%	-5.7%	50.1µM*
COc1ccc(Oc2ncc3nc(CCc4ccccc4)c(=O)n(C)c3n2)cc1	nt	nt	nt	-15.7%	nt	7.8%[12.7 µM]
COc1ccc2c(c1)C(C)CC(C)(C)N2C(=O)CSc1nc2ccccc2s1 (configuration not stated)	66.2%	3.4%	3.8%[57.1 µM]	5.8%	1.7%	7.5%
COc1ccccc1-c1cc(NCc2cnc(C)cn2)ncn1	nt	nt	nt	50.1µM*	nt	?
O=C(Nc1ccc(Cl)c(Cl)c1)c1ccccc1	60.6%	17.6%	10.6%	nt	8.8%	-7.5%[2.33 µM]
CCOC(=O)N1CCc2c(sc3c2c(=O)n(-c2ccc(F)cc2)c(=O)n3CC(=O)c2ccccc2)C1	27.5%	-8.3%	-15.4%	nt	nt	-33.2%[59 µM]
CC(C)=CC(=O)OCc1csc(CC(=O)Nc2ccccc2C)n1	62.8%	-13.6%	-2.8%	-1.2%	nt	-7.3%
CCOc1ccc(NS(=O)(=O)c2ccc3c(c2)n(C)c(=O)n3C)cc1	29.4%	-10.0%	?	-0.9%	nt	22.6%[0.501 µM]
COCC(=O)N1CCc2nc(-c3ccc(OC)cc3C)c3c(c2C1)CO[C@@H](c1ccccc1)C3	nt	nt	nt	-18.2%	nt	nt
CC1CCCC(C)N1C(=O)COC(=O)c1cc(F)c(F)cc1Cl (configuration not stated)	55.3%	7.8%	nt	nt	2.7%	nt
O=C(NC(=S)NNC(=O)c1ccccc1O)c1cccnc1	21.0%	56.2µM*	?	3.4%	?	12.6µM*
Cc1cc(C)n2nc(SC(C)C(=O)NCc3ccco3)nc2n1 (configuration not stated)	26.6%	-2.5%	?	8.8%	-2.1%	56.2µM*
COCCN1CCc2[nH]c(=S)[nH]c(=O)c2C1	24.8%	-2.1%	?	56.2µM*	4.7%	31.6µM*
CC(C(=O)NN)n1nnc(N2CCOCC2)n1 (configuration not stated)	52.6%	-2.2%	0.0%	4.6%	7.0%	nt
COc1ccccc1C(=O)Oc1c(Sc2ccccc2)c(C)nn1-c1ccccc1	91.0%	28.3%	26.2%	nt	nt	-27.7%[59 µM]
COc1ccccc1C(=O)Nc1c(C(=O)N2CCN(C)CC2)oc2ccccc12	14.2%[57 µM]	-23.4%	-23.3%	0.1%	nt	12.3%
O=[N+]([O-])c1ccccc1/C=N/n1c(-c2cccnc2)n[nH]c1=S	9.0%	2.24µM*	-26.7%	?	9.2%	2.51µM*
COc1cccc(C2c3c(ncn(-c4ccccc4Br)c3=N)Oc3ccc4ccccc4c32)c1 (configuration not stated)	nt	50.1µM*	nt	nt	nt	nt
CCOc1ccc(S(=O)(=O)Nc2cc(SCC(=O)O)c(O)c3ccccc23)cc1	12.6µM*	22.4µM*	50.1µM*	-83.9%	?	?

Source: PubChem BioAssay
